NALP3 yeast inh – blocks the NALP3 inflammasome reconstituted in yeast; Yeast reconstituted NLRP3/ASC/caspase-1, beta-gal luminescence, 24 h; inhibition, % at 10 µM; 0.39% of 330,000 active;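 active = inhibition of 50% or more; inactive = inhibition below 50%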;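 note: plate controls were induced DMSO wells for no effect and uninduced yeast grown without galactose for full effect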
PfHsp90 set2 – reduces growth (ATP signal) of yeast expressing P. falciparum Hsp90; 0.32% of 310,000 active; inhibition, % at 9.4 µM; S. cerevisiae expressing PfHsp90, BacTiter-Glo ATP, 48 h; yeast lacking PDR1 and PDR3 efflux regulators;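 active = every replicate shows inhibition above about 80%, whatever the replicate mean, limit read from the data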;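 note: 0% = DMSO neutral controls and 100% = 20 µM radicicol positive controls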
tim10-1 inh – growth inhibitors of tim10-1 mutant yeast; S. cerevisiae tim10-1 ts strain growth, BacTiter-Glo, 24 h; inhibition, % at 20 µM; 2.2% of 330,000 active; AID 463190;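 active = inhibition of at least 40%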;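 note: mutant grown at 25 °C; 0% = DMSO wells with yeast and 100% = wells holding no yeast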
NALP1 inh – blocks the NALP1 inflammasome reconstituted in yeast; inhibition, % at 10 µM; S. cerevisiae NALP1/ASC/caspase-1 growth, X-gal OD620, 72 h; AID 2071; 0.61% of 280,000 active; in the data active = inhibition mostly above about 24%, no sharp cut-off; inactive = mostly below about 32%
tim23-1 inh – inhibits growth of tim23-1 mutant yeast. 1.3% of 330,000 active. inhibition, % at 20 µM. AID 463212. S. cerevisiae tim23-1 growth, BacTiter-Glo luminescence, 24 h;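 active = growth inhibition of the mutant yeast at or above 50%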;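 note: temperature-sensitive mutant grown at 25 °C; plate controls were DMSO-treated mutant yeast for no effect and medium wells lacking yeast for full effect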
TIM10 inh – TIM10 yeast growth inhibition; inhibition, % at 10 µM; S. cerevisiae TIM10 strain growth, BacTiter-Glo luminescence, 24 h; 1.4% of 330,000 active;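 active = inhibition of 40% or more at the single tested concentration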;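 note: wild-type TIM10 isogenic control strain grown at permissive 25 °C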
tim10-1 confirm – confirmation of tim10-1 mutant yeast growth inhibitors; shares compounds with tim10-1 inh; S. cerevisiae tim10-1 ts strain growth, BacTiter-Glo, 24 h; inhibition, % at 20 µM; 56% of 7,400 active; AID 463213;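 active = inhibition of yeast growth at or above a set limit in either of two repeat tests at 20 µM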;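 note: tim10-1 mutant grown at permissive 25 °C to find synthetic lethal compounds; 0% = DMSO yeast wells and 100% = medium wells without yeast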
tim10 confirm – confirmation of TIM10 yeast growth inhibitors; S. cerevisiae tim10 strain growth, BacTiter-Glo luminescence, 24 h; 63% of 4,600 active; shares compounds with TIM10 inh; inhibition, % at 10 µM;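 active = inhibition of yeast growth at or above a set limit in either of two replicates at 10 µM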;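 note: this counterscreen used the strain with wild-type TIM10; 0% = yeast with DMSO and 100% = medium wells lacking yeast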
tim23-1 conf – confirmation of tim23-1 mutant yeast growth inhibitors. shares compounds with tim23-1 inh. S. cerevisiae tim23-1 growth, BacTiter-Glo luminescence, 24 h. inhibition, % at 20 µM. 83% of 4,400 active;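 active = inhibition above about 39% in either of two replicate wells at 20 µM, limit read from the data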;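 note: temperature-sensitive tim23-1 mutant grown at 25 °C; 0% = DMSO wells with yeast and 100% = medium wells without yeast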
* = called active by the depositor; · = no result given. Compounds with a hit are over-represented: about 4.2% of the library has one in this group of screens.

SMILES	NALP3 yeast inh	PfHsp90 set2	tim10-1 inh	NALP1 inh	tim23-1 inh	TIM10 inh	tim10-1 confirm	tim10 confirm	tim23-1 conf
CN1/C(=C\C(=O)Nc2ccc(F)cc2)C(C)(C)c2ccccc21	5	10	45*	34	68*	48*	49*	-21	72*
CCc1ccccc1OCC(=O)Nc1nc(-c2cccnc2)cs1	16	75	40	-9	29	7	29	·	·
CCOc1ccc(S(=O)(=O)N2CCC(C(=O)NCc3ccco3)CC2)cc1C	17	-33	20	-1	17	1	·	·	·
CCc1ccc(-c2ccc(SCC(=O)NCC3CCCO3)nn2)cc1 (stereo not given)	-9	-109	22	-16	9	18	·	·	·
CCNC(=S)Nc1ccc(S(=O)(=O)Nc2cc(C)nc(C)n2)cc1	10	1	3	12	16	-10	·	·	·
O=C(/C=C/Sc1ccc(C(F)(F)F)cn1)c1ccccc1	15	21	41*	·	61*	22	51*	·	47*
S=c1[nH]nc(-c2ccncc2)n1/N=C/C(Cl)=C\c1ccccc1	23	-29	56*	-1	58*	67*	50*	58*	48*
c1cncc(-c2nnc(-c3cccnc3)nn2)c1	-14	·	50*	26	54*	36	40*	·	56*
Cc1nn(-c2ccc(C(=O)N3CCN(S(=O)(=O)c4ccccc4C(F)(F)F)CC3)cc2)c(C)c1Cl	24	-1	11	·	14	20	·	·	·
N#CC(C#N)=Cc1cc2ccccc2nc1N1CCCCC1	13	-43	53*	29	78*	41*	42*	13	71*
COc1ccccc1C/C(N)=N/OC(=O)c1cccc([N+](=O)[O-])c1	2	·	52*	41	70*	81*	41*	86*	67*
O=Cc1ccc(Sc2nnc(-c3ccccc3)o2)c([N+](=O)[O-])c1	23	9	48*	4	55*	42*	35*	18	58*
Cc1ccc(Oc2ccc(OCC(=O)NC3CCS(=O)(=O)C3)cc2)cc1 (stereo not given)	-1	-14	-6	12	17	-18	·	·	·
COc1cccc(N=Cc2nc(-c3ccccc3)oc2OC(C)=O)c1	1	-5	64*	-4	74*	44*	51*	34*	70*
O=c1c2c([N+](=O)[O-])cc([N+](=O)[O-])cc2nc2ccccn12	9	2	42*	17	85*	37	68*	·	87*
CN1C2CCC1/C(=C\c1ccccc1)C(=O)/C2=C\c1ccccc1	33	-9	47*	-1	53*	45*	36*	23	55*
Cc1ccc(F)c(CNC(=O)C2CCC(=O)N(Cc3ccccn3)C2)c1F (stereo not given)	13	0	-9	-5	-3	-5	·	·	·
Cc1ccccc1/C=C1\C(=O)Nc2ccc(F)cc21	33	-27	44*	34	53*	26	38*	·	61*
O=C(Cc1ccc(NC(=O)C2CCN(C(=O)C3CC3)CC2)cc1)Nc1ccc(C(=O)N2CCOCC2)cc1	·	-1	·	·	·	·	·	·	·
Cc1ccc(Nc2cc(C)nc(-c3ccccc3)n2)cc1	19	32	42*	12	51*	39	33*	·	58*
Cc1ccc([N+](=O)[O-])cc1S(=O)(=O)Nc1ccc(OCC(=O)N2CCOCC2)cc1	11	13	-21	4	-2	0	·	·	·
Cc1ccc(-c2cc(-c3ccc(F)cc3)n[nH]2)c(O)c1	25	-12	41*	5	61*	23	46*	·	51*
CCOc1ccc(Nc2nc(N)c3ccccc3n2)cc1	39	75	62*	30	57*	46*	65*	50*	65*
COc1ccc2c(c1O)-c1ccccc1CCN(C)C2	14	-31	5	-8	-13	-2	·	·	·
NC(=O)c1cc(Br)cc2c3c([nH]c12)CCCC3	20	-3	69*	27	76*	56*	58*	-8	62*
SMILES	NALP3 yeast inh	PfHsp90 set2	tim10-1 inh	NALP1 inh	tim23-1 inh	TIM10 inh	tim10-1 confirm	tim10 confirm	tim23-1 conf
Oc1ccc(-c2csc(-c3c[nH]c4ccccc34)n2)c(O)c1	22	-11	-21	10	36	-15	·	·	·
COc1ccccc1N(CC(=O)N/N=C(\C)c1ccc(F)cc1)S(=O)(=O)c1ccccc1	-9	12	9	·	11	3	·	·	·
CCOC(=O)/C(C#N)=C1\C(=O)N(Cc2ccccc2)c2ccccc21	13	7	43*	7	53*	31	30	·	53*
COc1ccc(C/C(N)=N/OC(=O)c2cccs2)cc1	4	-36	46*	4	85*	77*	63*	74*	80*
Cc1ccc2c(c1)COc1c3ccc(C(=O)O)cc3nn1-2	-4	13	-7	21	9	2	·	·	·
Cc1cccn2c(=O)c3cc(C(=O)NCc4ccc(F)cc4)c(=N)n(CC4CCCO4)c3nc12 (stereo not given)	12	21	0	4	1	4	·	·	·
C#CCOc1ccc(Cl)cc1/C=N/O	-15	-11	13	-10	13	-2	·	·	·
O=C(c1ccccc1[N+](=O)[O-])n1cnc2ccccc21	-1	9	33	6	7	35	·	·	·
COc1ccc2cc(CN(Cc3ccco3)C(c3nnnn3C3CCCCC3)C(C)C)c(=O)[nH]c2c1 (stereo not given)	14	-17	32	-1	35	17	·	·	·
COc1ccc(C(=O)N/N=C\c2coc3ccc(Cl)cc3c2=O)cc1	12	-2	44*	-3	84*	33	-4	·	75*
C/C(=N\NC(=S)Nc1cc(S(=O)(=O)N2CCOCC2)ccc1Cl)c1ccccc1F	31	-19	41*	21	61*	44*	37*	-9	42*
Cc1ccc(C2=NOC(=O)/C2=C\c2ccc(C)o2)cc1	30	-89	59*	9	79*	45*	39*	39*	80*
Cc1[nH][nH]c(=O)c1C(c1ccc(-c2ccc(C(=O)O)cc2)o1)c1c(C)[nH][nH]c1=O	·	-10	·	-8	·	·	·	·	·
CCC(CO)Nc1ncnc2c1cnn2-c1ccc(Cl)cc1 (stereo not given)	16	13	19	24	13	-12	·	·	·
CCCC(=O)Nc1cc2c3c(c1)C(C)C(=O)N3CCC2 (stereo not given)	18	6	-4	24	-7	1	·	·	·

Bioassay records as filed in PubChem BioAssay.
